Experimental data from PubChem BioAssay (Tox21).
Inconclusive results are not listed. Active and inactive are the calls of the source. Unless noted, calls follow the shape of the dose curve; as a rule, active = well fitted curve in the direction sought with a large enough effect in the repeat runs; inconclusive = weak or mixed curves; inactive = no such curve, though single readings can be large; an effect the other way counts as inactive or inconclusive. Positions of bridges follow the written chain, without caps; N, C: chain ends. Non-standard residues stand in square brackets, D forms with d. Residues, ends and D or L forms follow the SMILES beside them. *: point of attachment. X2 = CC[C@H](C)CCCCC(=O)*; Dab = NCC[C@H](N)C(=O)O

Columns and labels:
[1] = qHTS assay to identify small molecule antagonists of the thyroid receptor (TR) signaling pathway - cell viability counter screen (AID 743064); also: nearly all actives have a fitted effect of over 50% in size
Procedure, shortened: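 In rat pituitary GH3.TRE-Luc reporter cells co-exposed to compound and 1 nM T3 for 23.5 h, cytotoxicity was assessed with CellTiter-Fluor in the same wells, read by fluorescence.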

[2] = qHTS assay to identify small molecule antagonists of the thyroid receptor (TR) signaling pathway (AID 743065); also: nearly all actives have a fitted effect of over 55% in size
Procedure, shortened: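 GH3.TRE-Luc rat pituitary cells carrying two TR response elements driving luciferase were plated for 4 h, given compound plus 1 nM T3 (final), and incubated 23.5 h at 37 C. ONE-Glo luminescence measured reporter inhibition; CellTiter-Fluor fluorescence tracked cytotoxicity.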

[3] = tested on: thyroid hormone receptor (rat, GH3 cells); assay: qHTS assay to identify small molecule agonists of the thyroid receptor (TR) signaling pathway (AID 743066; calls by dose curve)
[4] = target: Estrogen receptor (Homo sapiens) (UniProt P03372); assay: qHTS assay to identify small molecule antagonists of the estrogen receptor alpha (ER-alpha) signaling pathway (AID 743069; active = well fitted curve in the direction sought with a large enough effect in the signal ratio in the repeat runs, not every such curve was filed as active; the % refers to the signal ratio)
Chain of Estrogen receptor (Homo sapiens) (P03372 whole entry, looked up): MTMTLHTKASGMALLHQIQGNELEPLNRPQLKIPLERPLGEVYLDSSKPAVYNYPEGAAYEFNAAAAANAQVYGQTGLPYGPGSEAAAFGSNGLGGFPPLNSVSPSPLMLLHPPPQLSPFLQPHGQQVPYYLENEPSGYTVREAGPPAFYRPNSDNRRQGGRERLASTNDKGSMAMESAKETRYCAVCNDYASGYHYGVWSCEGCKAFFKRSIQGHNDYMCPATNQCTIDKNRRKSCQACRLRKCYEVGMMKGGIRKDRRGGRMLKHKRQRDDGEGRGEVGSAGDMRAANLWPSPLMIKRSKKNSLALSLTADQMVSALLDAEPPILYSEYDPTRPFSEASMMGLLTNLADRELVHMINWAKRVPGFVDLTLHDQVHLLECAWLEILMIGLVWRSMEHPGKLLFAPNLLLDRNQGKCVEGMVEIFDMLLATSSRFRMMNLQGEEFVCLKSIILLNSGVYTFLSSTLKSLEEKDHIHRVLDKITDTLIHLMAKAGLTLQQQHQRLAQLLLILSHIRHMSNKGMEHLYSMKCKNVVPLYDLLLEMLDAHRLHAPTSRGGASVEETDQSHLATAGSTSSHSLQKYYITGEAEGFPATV
Procedure, shortened: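 Estradiol-stimulated ER-alpha-UAS-bla HEK293 cells, 18 hr compound exposure at 37C. LiveBLAzer B/G substrate, 2 hr RT, fluorescence read.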

[5] = qHTS assay to identify small molecule antagonists of the estrogen receptor alpha (ER-alpha) signaling pathway - cell viability counter screen (AID 743074; calls by dose curve;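 also: HEK293 cells carrying ER-alpha-UAS-bla reporter stimulated with 17beta-estradiol; nearly all actives have a fitted effect of over 45% in size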)
[6] = target: Estrogen receptor (Homo sapiens) (UniProt P03372); assay: qHTS assay to identify small molecule agonists of the estrogen receptor alpha (ER-alpha) signaling pathway (AID 743075; calls by dose curve;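 also: HEK293 GripTite cells with ER-alpha and UAS-driven beta-lactamase reporter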)
[7] = target: Estrogen receptor (Homo sapiens) (UniProt P03372); assay: qHTS assay to identify small molecule agonists of the estrogen receptor alpha (ER-alpha) signaling pathway using the BG1 cell line (AID 743079); settings: BG1Luc4E2 cells, ERE-luciferase agonist, 22 h; activation: at 70.3 µM (top of the series); also: nearly all actives have a fitted effect of over 20% in size
[8] = qHTS assay to identify small molecule antagonists of the estrogen receptor alpha (ER-alpha) signaling pathway using the BG1 cell line (AID 743080; calls by dose curve;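 also: BG1 cells stimulated with 17beta-estradiol alongside compound; nearly all actives have a fitted effect of over 25% in size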)
Procedure, shortened: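 Endogenous full-length ER-alpha in BG1-Luc-4E2 cells drives a stably integrated 4×ERE luciferase gene; compounds were tested against 17beta-estradiol over 21.5 h, with luminescence and multiplexed viability fluorescence recorded.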

[9] = qHTS assay to identify small molecule antagonists of the estrogen receptor alpha (ER-alpha) signaling pathway using the BG1 cell line - cell viability counter screen (AID 743081);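 also: compound given together with 17beta-estradiol as the ER stimulus; nearly all actives have a fitted effect of over 45% in size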
[10] = target: Aromatase (Homo sapiens) (UniProt P11511); assay: qHTS assay to identify aromatase inhibitors (AID 743083); also: nearly all actives have a fitted effect of over 55% in size
Chain of Aromatase (Homo sapiens) (P11511 whole entry, looked up): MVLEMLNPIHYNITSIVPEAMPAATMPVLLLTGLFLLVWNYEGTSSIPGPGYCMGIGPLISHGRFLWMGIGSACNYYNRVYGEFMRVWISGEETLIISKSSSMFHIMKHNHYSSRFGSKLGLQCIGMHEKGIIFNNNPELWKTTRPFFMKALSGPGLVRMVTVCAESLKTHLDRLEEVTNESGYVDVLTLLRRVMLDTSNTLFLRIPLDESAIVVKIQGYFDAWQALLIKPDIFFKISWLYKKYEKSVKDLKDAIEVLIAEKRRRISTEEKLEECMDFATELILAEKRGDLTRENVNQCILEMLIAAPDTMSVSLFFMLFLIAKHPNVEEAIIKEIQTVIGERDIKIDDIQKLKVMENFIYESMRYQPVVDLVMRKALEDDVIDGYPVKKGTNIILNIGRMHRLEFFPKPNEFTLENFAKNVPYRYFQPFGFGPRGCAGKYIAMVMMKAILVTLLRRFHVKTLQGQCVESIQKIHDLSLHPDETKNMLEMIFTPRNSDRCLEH

[11] = qHTS assay to identify aromatase inhibitors - cell viability counter screen (AID 743084);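 also: cells stimulated with testosterone during compound exposure; nearly all actives have a fitted effect of over 55% in size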
[12] = target: Aryl hydrocarbon receptor (Homo sapiens) (UniProt P35869); assay: qHTS assay to identify small molecule that activate the aryl hydrocarbon receptor (AhR) signaling pathway (AID 743085);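 also: HG2L7.5c1 human HepG2 liver cells with stably integrated DRE-driven firefly reporter; nearly all actives have a fitted effect of over 15% in size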
Chain of Aryl hydrocarbon receptor (Homo sapiens) (P35869 whole entry, looked up): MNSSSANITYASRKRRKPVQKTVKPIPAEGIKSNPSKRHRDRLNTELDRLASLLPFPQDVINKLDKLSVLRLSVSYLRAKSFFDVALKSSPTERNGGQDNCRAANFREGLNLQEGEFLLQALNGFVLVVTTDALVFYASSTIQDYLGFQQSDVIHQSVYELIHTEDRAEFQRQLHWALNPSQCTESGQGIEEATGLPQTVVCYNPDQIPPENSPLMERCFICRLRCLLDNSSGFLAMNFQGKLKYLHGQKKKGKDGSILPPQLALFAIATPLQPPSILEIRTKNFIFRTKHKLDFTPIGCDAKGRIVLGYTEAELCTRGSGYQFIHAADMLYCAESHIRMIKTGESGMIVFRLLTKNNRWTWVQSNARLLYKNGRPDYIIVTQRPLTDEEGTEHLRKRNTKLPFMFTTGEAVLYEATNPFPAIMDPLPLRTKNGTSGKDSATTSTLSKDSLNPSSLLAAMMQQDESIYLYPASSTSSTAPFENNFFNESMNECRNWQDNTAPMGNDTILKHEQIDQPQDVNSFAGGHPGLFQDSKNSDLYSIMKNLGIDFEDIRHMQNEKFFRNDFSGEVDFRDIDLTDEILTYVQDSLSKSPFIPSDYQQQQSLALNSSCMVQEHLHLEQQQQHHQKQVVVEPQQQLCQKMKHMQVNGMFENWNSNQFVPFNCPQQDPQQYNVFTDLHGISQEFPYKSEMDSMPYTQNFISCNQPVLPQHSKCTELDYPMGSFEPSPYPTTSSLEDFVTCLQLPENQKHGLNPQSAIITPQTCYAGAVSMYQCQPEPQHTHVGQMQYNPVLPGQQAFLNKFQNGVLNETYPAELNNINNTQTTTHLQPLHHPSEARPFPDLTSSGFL
Procedure, shortened: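 AhR agonist activity is inferred from enhanced light output of a DRE-controlled firefly luciferase reporter in HepG2 cells, measured with ONE-Glo following 24 h treatment at 37C.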

[13] = qHTS assay to identify small molecule that activate the aryl hydrocarbon receptor (AhR) signaling pathway - cell viability counter screen (AID 743086);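 also: HepG2 liver cells carrying the AhR DRE luciferase reporter; nearly all actives have a fitted effect of over 45% in size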
Procedure, shortened: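 HepG2-AhR-luc (HG2L7.5c1) cells, 4000/well, were preincubated 5 h at 37C, exposed to compound in qHTS format for 24 hr at 37C, then given CellTiter-Fluor for 30 min; viability was read as fluorescence in the reporter wells.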

[14] = target: Peroxisome proliferator-activated receptor gamma (Homo sapiens) (UniProt P37231); assay: qHTS assay to identify small molecule agonists of the peroxisome proliferator-activated receptor gamma (PPARg) signaling pathway (AID 743094; active = well fitted activation curve with a large enough effect in the signal ratio in the repeat runs, not every such curve was filed as active; the % refers to the signal ratio)
Chain of Peroxisome proliferator-activated receptor gamma (Homo sapiens) (P37231 whole entry, looked up): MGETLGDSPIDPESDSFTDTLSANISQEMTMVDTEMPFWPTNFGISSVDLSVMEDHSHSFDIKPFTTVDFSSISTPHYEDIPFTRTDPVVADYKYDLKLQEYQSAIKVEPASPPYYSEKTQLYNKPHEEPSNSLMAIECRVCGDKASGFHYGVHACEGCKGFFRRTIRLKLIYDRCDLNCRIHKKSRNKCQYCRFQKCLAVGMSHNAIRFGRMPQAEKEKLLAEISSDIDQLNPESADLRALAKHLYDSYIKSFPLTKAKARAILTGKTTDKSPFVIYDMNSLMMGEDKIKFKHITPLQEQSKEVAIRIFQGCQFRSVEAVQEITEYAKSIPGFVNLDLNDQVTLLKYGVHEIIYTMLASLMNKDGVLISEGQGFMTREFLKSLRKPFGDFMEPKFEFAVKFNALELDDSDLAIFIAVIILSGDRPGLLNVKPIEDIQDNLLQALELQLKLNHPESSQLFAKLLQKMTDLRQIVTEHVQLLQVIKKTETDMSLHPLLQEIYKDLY
Procedure, shortened: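 Beta-lactamase FRET fluorescence was the read-out after a 1 h room-temperature substrate step, following 17 h compound treatment at 37C of HEK293H cells expressing a UAS-driven bla reporter responsive to PPARg.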

[15] = qHTS assay to identify small molecule phospholipidosis (PLD) inducers (AID 1259344; active = well fitted curve in the direction sought with a large enough effect; an effect the other way counts as inactive or inconclusive)
Procedure, shortened: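 HepG2 cells grown on collagen I take up LipidTOX Red while exposed to compound for 24 h; after fixation they are imaged at 20x and pit metrics are extracted.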

[16] = target: Nuclear receptor subfamily 1 group I member 2 (Rattus norvegicus) (UniProt Q9R1A7); assay: Rat pregnane X receptor (rPXR) activation by small molecules, qHTS assay (AID 1346983); settings: rPXR luciferase reporter cells, One-Glo luminescence, 24 h; max activation: active compounds read high; also: nearly all actives have a fitted effect of over 20% in size
Chain of Nuclear receptor subfamily 1 group I member 2 (Rattus norvegicus) (Q9R1A7 whole entry, looked up): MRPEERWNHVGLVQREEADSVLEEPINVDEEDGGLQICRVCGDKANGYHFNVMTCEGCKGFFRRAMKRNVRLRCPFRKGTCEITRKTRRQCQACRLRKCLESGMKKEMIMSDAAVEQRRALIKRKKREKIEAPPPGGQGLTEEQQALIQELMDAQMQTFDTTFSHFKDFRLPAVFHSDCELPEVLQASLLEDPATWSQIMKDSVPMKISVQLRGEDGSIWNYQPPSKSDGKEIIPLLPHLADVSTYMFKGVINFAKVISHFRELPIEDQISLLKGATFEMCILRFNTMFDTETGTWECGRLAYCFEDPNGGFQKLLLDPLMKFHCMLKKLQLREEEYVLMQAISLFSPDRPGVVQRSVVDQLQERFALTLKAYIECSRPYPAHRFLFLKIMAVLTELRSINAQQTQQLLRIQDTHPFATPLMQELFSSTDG
Procedure, shortened: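 Cell-based rPXR luciferase reporter assay, 2,000 cells per well, rested 5hr at 37 C before compound addition in DMSO, then 24 hr at 37 C. One-Glo reagent was added and luminescence read after 30 min at room temperature.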

[17] = target: Nuclear receptor subfamily 1 group I member 2 (Homo sapiens) (UniProt O75469); assay: CYP3A4 induction through human pregnane X receptor (PXR) by small molecules, qHTS assay (AID 1346984); also: nearly all actives have a fitted effect of over 40% in size
Procedure, shortened: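 Luminescence readout: luciferase signal after One-Glo (30 min, room temperature), following 3 h at 37C with 3uM final Luciferin-IPA P450 substrate. Cells were DPX-2 (HepG2, PXR/CYP3A4-luc co-transfected) dosed for 24 h.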

[18] = target: Nuclear receptor subfamily 1 group I member 2 (Homo sapiens) (UniProt O75469); assay: Human pregnane X receptor (PXR) activation by small molecules, qHTS assay (AID 1346985); also: nearly all actives have a fitted effect of over 40% in size
Procedure, shortened: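 DPX-2 cells (HepG2 co-transfected with a PXR response element and a CYP3A4-promoter luciferase construct) were seeded at 2,000 per well, rested 5 hr at 37C, then exposed to DMSO-dissolved compounds for 24 hr. Activation was read as luciferase luminescence.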
% is scaled to controls: 0 for no effect and ±100 for the full control effect.

CC[C@H](C)CCCCC(=O)N[C@@H](CCN)C(=O)N[C@H](C(=O)N[C@@H](CCN)C(=O)N[C@H]1CCNC(=O)[C@@H]([C@H](C)O)NC(=O)[C@H](CCN)NC(=O)[C@H](CCN)NC(=O)[C@H](CC(C)C)NC(=O)[C@@H](CC(C)C)NC(=O)[C@H](CCN)NC1=O)[C@@H](C)O (X2-[Dab]T[Dab][Dab][Dab][dL]L[Dab][Dab][dT]; lactam 4-C)
inactive: Potency [1] | Potency [2] | Potency [3] | Potency [4] | Potency [5] | Potency [6] | Potency [7] | Potency [8] | Potency [9] | Potency [10] | Potency [11] | Potency [12] | Potency [13] | Potency [14] | Potency [15] | max activation [16] -4.02% | Potency [17] | Potency [18]

O=C(O)CO.[NH2-].[NH2-].[Pt+2]
inactive: Potency [1] | Potency [2] | Potency [3] | Potency [4] | Potency [5] | Potency [6] | Potency [7] | Potency [8] | Potency [9] | Potency [10] | Potency [11] | Potency [12] | Potency [13] | Potency [14] | Potency [15] | max activation [16] -2.14% | Potency [17] | Potency [18]

CCN(CC)CCOC(=O)c1cccnc1
inactive: Potency [1] | Potency [2] | Potency [3] | Potency [4] | Potency [5] | Potency [6] | Potency [7] | Potency [8] | Potency [9] | Potency [10] | Potency [11] | Potency [12] | Potency [13] | Potency [14] | Potency [15] | max activation [16] -7.53% | Potency [17] | Potency [18]

CO/N=C(\C(=O)N[C@@H]1C(=O)N2C(C(=O)O)=C(CSc3nnnn3C)CS[C@H]12)c1csc(N)n1
inactive: Potency [1] | Potency [2] | Potency [3] | Potency [4] | Potency [5] | Potency [6] | Potency [7] | Potency [8] | Potency [9] | Potency [10] | Potency [11] | Potency [12] | Potency [13] | Potency [14] | Potency [15] | max activation [16] -3.46% | Potency [17] | Potency [18]

Cc1nc(NS(=O)(=O)c2ccc(N)cc2)nc(C)c1Br
inactive: Potency [1] | Potency [2] | Potency [3] | Potency [4] | Potency [5] | Potency [6] | Potency [7] | Potency [8] | Potency [9] | Potency [10] | Potency [11] | Potency [12] | Potency [13] | Potency [14] | Potency [15] | max activation [16] -1.45% | Potency [17] | Potency [18]

NS(=O)(=O)c1cc2c(cc1Cl)NC(Cc1ccccc1)NS2(=O)=O (centres undefined)
inactive: Potency [1] | Potency [2] | Potency [3] | Potency [4] | Potency [5] | Potency [6] | Potency [7] | Potency [8] | Potency [9] | Potency [10] | Potency [11] | Potency [12] | Potency [13] | Potency [14] | Potency [15] | max activation [16] -1.36% | Potency [17] | Potency [18]

O=C(Cc1cccs1)N[C@@H]1C(=O)N2C(C(=O)[O-])=C(C[n+]3ccccc3)CS[C@H]12
inactive: Potency [1] | Potency [2] | Potency [3] | Potency [4] | Potency [5] | Potency [6] | Potency [7] | Potency [8] | Potency [9] | Potency [10] | Potency [11] | Potency [13] | Potency [14] | Potency [15] | max activation [16] -1.81% | Potency [17] | Potency [18]

CCCc1ccc(C(=O)O)cc1
inactive: Potency [1] | Potency [2] | Potency [3] | Potency [4] | Potency [5] | Potency [6] | Potency [7] | Potency [8] | Potency [9] | Potency [10] | Potency [11] | Potency [12] | Potency [13] | Potency [14] | Potency [15] | max activation [16] -2.43% | Potency [17] | Potency [18]

CCN1C(=O)NC(c2ccccc2)C1=O (centres undefined)
inactive: Potency [1] | Potency [2] | Potency [3] | Potency [4] | Potency [5] | Potency [6] | Potency [7] | Potency [8] | Potency [9] | Potency [10] | Potency [11] | Potency [12] | Potency [13] | Potency [15] | max activation [16] 7.71% | Potency [17] | Potency [18]

O=C1NCCN1c1ncc([N+](=O)[O-])s1
inactive: Potency [1] | Potency [2] | Potency [3] | Potency [4] | Potency [5] | Potency [6] | Potency [7] | Potency [8] | Potency [9] | Potency [10] | Potency [11] | Potency [12] | Potency [13] | Potency [14] | Potency [15] | max activation [16] -1.52% | Potency [17] | Potency [18]

O=C(CCCCCCCCCCCCC1CCCC1)Nc1ccc(S(=O)(=O)c2ccc(NC(=O)CCCCCCCCCCCCC3CCCC3)cc2)cc1
inactive: Potency [1] | Potency [2] | Potency [3] | Potency [4] | Potency [5] | Potency [6] | Potency [7] | Potency [9] | Potency [10] | Potency [11] | Potency [13] | Potency [14] | Potency [15] | max activation [16] -2.51% | Potency [17] | Potency [18]

C[C@H](O)[C@H](O)[C@H]1CNc2nc(N)[nH]c(=O)c2N1
inactive: Potency [1] | Potency [2] | Potency [3] | Potency [4] | Potency [5] | Potency [6] | Potency [7] | Potency [8] | Potency [10] | Potency [11] | Potency [12] | Potency [13] | Potency [14] | Potency [15] | max activation [16] -2.27% | Potency [17] | Potency [18]

NC(N)=NCC1COc2ccccc2O1 (centres undefined)
inactive: Potency [1] | Potency [2] | Potency [3] | Potency [4] | Potency [5] | Potency [6] | Potency [7] | Potency [8] | Potency [10] | Potency [11] | Potency [13] | Potency [14] | Potency [15] | max activation [16] -4.35% | Potency [17] | Potency [18]

CC(Oc1ccccc1)C(=O)N[C@@H]1C(=O)N2[C@@H]1SC(C)(C)[C@@H]2C(=O)O (some centres undefined)
inactive: Potency [1] | Potency [2] | Potency [3] | Potency [4] | Potency [5] | Potency [6] | Potency [7] | Potency [9] | Potency [10] | Potency [11] | Potency [12] | Potency [13] | Potency [14] | Potency [15] | max activation [16] -1.33% | Potency [17] | Potency [18]
